Assay results published in the supplement of paper PMC6555819.

Legend:
Assay in all cases: PBM binding z-score (relative to random genomic background probes); higher = stronger binding; sequences stand for … in GC…GCGATTGACAGCGTAGAATGAAGG
[1] = system: RARb homodimer (NR concentration 270 nM)
How it was run: (§1)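 Scanned fluorescence from custom Agilent 4×180K protein-binding microarrays was regression-normalized. Binding z-scores use random background probes as reference. Ligand-free nuclear receptor dimers were incubated on the arrays for 1 h and detected with antibodies against each partner (one per run).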

[2] = system: RARg:RXRa (NR concentration 270 nM, RXRa partner concentration 90 nM)
How it was run: as §1

[3] = system: RARg homodimer (NR concentration 270 nM)
How it was run: as §1

[4] = system: RXRa DBDmut IVT, anti-RXR (DBD mutation: RXRa K156A/R161A, NR concentration 90 nM)
How it was run: as §1

[5] = system: RXRa homodimer (NR concentration 180 nM)
How it was run: as §1

[6] = system: THRa:RXRa (NR concentration 90 nM, RXRa partner concentration 90 nM)
How it was run: as §1

[7] = system: THRa homodimer (NR concentration 90 nM)
How it was run: as §1

[8] = system: VDR:RXRa (NR concentration 270 nM, RXRa partner concentration 90 nM)
How it was run: as §1

[9] = system: VDR homodimer (NR concentration 270 nM)
How it was run: as §1

Sequence: TCTTGTAGATCATCAGGTTAAGAAAGCTGGCCAA
- PBM binding z-score [1]: 0.398
- PBM binding z-score [2]: 0.0917
- PBM binding z-score [3]: -0.23
- PBM binding z-score [4]: 0.859
- PBM binding z-score [5]: 0.451
- PBM binding z-score [6]: 0.929
- PBM binding z-score [7]: 0.613
- PBM binding z-score [8]: 0.814
- PBM binding z-score [9]: 0.0246

Sequence: CCTAGTTGGTCATGGTCACACACGCTATAGGTAC
- PBM binding z-score [1]: 1.56
- PBM binding z-score [2]: 1.06
- PBM binding z-score [3]: 1.54
- PBM binding z-score [4]: 0.565
- PBM binding z-score [5]: 0.699
- PBM binding z-score [6]: 0.458
- PBM binding z-score [7]: 0.619
- PBM binding z-score [8]: 0.655
- PBM binding z-score [9]: 0.905

Sequence: TCTAGCAGCCCAGAGGGTCACTCAAGAGGTACGG
- PBM binding z-score [1]: 2.38
- PBM binding z-score [2]: 2.16
- PBM binding z-score [3]: 1.8
- PBM binding z-score [4]: -0.186
- PBM binding z-score [5]: 2.23
- PBM binding z-score [6]: 1.63
- PBM binding z-score [7]: -0.455
- PBM binding z-score [8]: 1.1
- PBM binding z-score [9]: 0.294

Sequence: ATCTCTAGGCAAAGTTCAGTGAAAGATCGATAGA
- PBM binding z-score [1]: 2.14
- PBM binding z-score [2]: 1.79
- PBM binding z-score [3]: 2.42
- PBM binding z-score [4]: 1.24
- PBM binding z-score [5]: 1.06
- PBM binding z-score [6]: 0.452
- PBM binding z-score [7]: -0.26
- PBM binding z-score [8]: 1.06
- PBM binding z-score [9]: 1.48

Sequence: TCTCGGAGGACACGAAGGTAAGAGCTTTCCAGAG
- PBM binding z-score [1]: 0.164
- PBM binding z-score [2]: 0.396
- PBM binding z-score [3]: 1.27
- PBM binding z-score [4]: 0.371
- PBM binding z-score [5]: -0.0884
- PBM binding z-score [6]: 1.18
- PBM binding z-score [7]: 0.0809
- PBM binding z-score [8]: -0.386
- PBM binding z-score [9]: -0.641

Sequence: ATCGAAAAGTCGAGGTGAGTATAGAGAAAGGGAA
- PBM binding z-score [1]: 0.0212
- PBM binding z-score [2]: 0.371
- PBM binding z-score [3]: 0.476
- PBM binding z-score [4]: -0.67
- PBM binding z-score [5]: 0.323
- PBM binding z-score [6]: 1.17
- PBM binding z-score [7]: 0.201
- PBM binding z-score [8]: -0.237
- PBM binding z-score [9]: -0.198

Sequence: TCGAGTGGGTTAGTCGGGGCATTCAGCCAACATA
- PBM binding z-score [1]: 0.697
- PBM binding z-score [2]: -0.203
- PBM binding z-score [3]: -0.276
- PBM binding z-score [4]: 0.51
- PBM binding z-score [5]: -0.199
- PBM binding z-score [6]: 1.18
- PBM binding z-score [7]: 0.456
- PBM binding z-score [8]: 2.25
- PBM binding z-score [9]: 0.85

Sequence: TAGCCTAGGTCATGCGGGCCAGGATAGTGTCGGC
- PBM binding z-score [1]: 3.1
- PBM binding z-score [2]: 3.77
- PBM binding z-score [3]: 4.7
- PBM binding z-score [4]: 0.23
- PBM binding z-score [5]: 2.94
- PBM binding z-score [6]: 3.06
- PBM binding z-score [7]: 0.933
- PBM binding z-score [8]: 2.76
- PBM binding z-score [9]: 0.706

Sequence: TCTTGTAGATAAATAGAGGTTAAGAAAGTGCGCT
- PBM binding z-score [1]: 1.11
- PBM binding z-score [2]: 0.845
- PBM binding z-score [3]: 0.418
- PBM binding z-score [4]: 1.3
- PBM binding z-score [5]: 1.46
- PBM binding z-score [6]: 1.54
- PBM binding z-score [7]: -0.012
- PBM binding z-score [8]: 1.87
- PBM binding z-score [9]: 0.923

Sequence: CGTCCAATGTCAAGGTCAGTGAAAGAGACTCGAA
- PBM binding z-score [1]: 3.45
- PBM binding z-score [2]: 3.38
- PBM binding z-score [3]: 4.06
- PBM binding z-score [4]: 1.1
- PBM binding z-score [5]: 2.22
- PBM binding z-score [6]: 2.91
- PBM binding z-score [7]: 2.18
- PBM binding z-score [8]: 2.08
- PBM binding z-score [9]: 1.57

Sequence: AGAATGAGGTTACCAAAGATCACGGAAACGCTTG
- PBM binding z-score [1]: 1.02
- PBM binding z-score [2]: 2.24
- PBM binding z-score [3]: 1.89
- PBM binding z-score [4]: 1.17
- PBM binding z-score [5]: 2.95
- PBM binding z-score [6]: 3.03
- PBM binding z-score [7]: 0.696
- PBM binding z-score [8]: 1.97
- PBM binding z-score [9]: 0.151

Sequence: TAGCCTAGGTCATTGGGCCAATATAGTACGCATC
- PBM binding z-score [1]: 2.88
- PBM binding z-score [2]: 4.02
- PBM binding z-score [3]: 3.84
- PBM binding z-score [4]: 1.41
- PBM binding z-score [5]: 2.93
- PBM binding z-score [6]: 2.91
- PBM binding z-score [7]: 1.2
- PBM binding z-score [8]: 2.33
- PBM binding z-score [9]: 1.1

Sequence: GCTGCTAGGTCAACTGATCGTCAGCTAAAGCTCG
- PBM binding z-score [1]: 3.16
- PBM binding z-score [2]: 4.5
- PBM binding z-score [3]: 5.79
- PBM binding z-score [4]: 1.38
- PBM binding z-score [5]: 2.8
- PBM binding z-score [6]: 2.73
- PBM binding z-score [7]: 0.546
- PBM binding z-score [8]: 1.13
- PBM binding z-score [9]: -0.532

Sequence: ATATGTAGGTTATCGGGACATTCAGTTTGCGCAT
- PBM binding z-score [1]: 1.09
- PBM binding z-score [2]: 0.79
- PBM binding z-score [3]: 1.16
- PBM binding z-score [4]: 0.776
- PBM binding z-score [5]: 1.03
- PBM binding z-score [6]: 1.72
- PBM binding z-score [7]: 1.55
- PBM binding z-score [8]: 1.04
- PBM binding z-score [9]: 1.48

Sequence: TCTAGCAGGCTAGAGGGTCACTCAAGAGGTACGG
- PBM binding z-score [1]: 2.47
- PBM binding z-score [2]: 2.08
- PBM binding z-score [3]: 1.81
- PBM binding z-score [4]: 0.0423
- PBM binding z-score [5]: 2.42
- PBM binding z-score [6]: 1.59
- PBM binding z-score [7]: -0.445
- PBM binding z-score [8]: 1.38
- PBM binding z-score [9]: 0.31

Sequence: CTCGAAAGGTTGGTTGAGGTGAGTATACGGATAA
- PBM binding z-score [1]: 1.12
- PBM binding z-score [2]: 0.599
- PBM binding z-score [3]: 0.684
- PBM binding z-score [4]: 0.251
- PBM binding z-score [5]: 0.502
- PBM binding z-score [6]: 4.42
- PBM binding z-score [7]: 1.82
- PBM binding z-score [8]: 0.828
- PBM binding z-score [9]: 0.513

Sequence: CCTATTAGTTGACCATAAGGGCACCCGAAGCTCG
- PBM binding z-score [1]: 1.86
- PBM binding z-score [2]: 1.16
- PBM binding z-score [3]: 1.04
- PBM binding z-score [4]: 0.326
- PBM binding z-score [5]: 0.908
- PBM binding z-score [6]: 2.02
- PBM binding z-score [7]: 1.61
- PBM binding z-score [8]: 1.09
- PBM binding z-score [9]: 1.39

Sequence: ACTAGCAGGCCAAGGGTCTCTCAAGATTAGTCCG
- PBM binding z-score [1]: -0.0592
- PBM binding z-score [2]: -0.0301
- PBM binding z-score [3]: 0.272
- PBM binding z-score [4]: -0.533
- PBM binding z-score [5]: 0.0173
- PBM binding z-score [6]: -0.234
- PBM binding z-score [7]: -0.93
- PBM binding z-score [8]: -0.657
- PBM binding z-score [9]: -0.872
